In PubChem BioAssay (NCATS):
Records with an inconclusive call do not appear. The source made the active and inactive calls. Unless noted, calls come from the whole dose curve; as a rule, active = well fitted curve in the direction sought with a large enough effect; inconclusive = small, poorly fitted or top-dose-only effect, or another doubt; inactive = no such curve, though single readings can be large; an effect the other way counts as inactive or inconclusive.

How the values were obtained:
[1] = target: Glucocorticoid receptor (Homo sapiens) (UniProt P04150); experiment: qHTS assay for small molecule agonists of glucocorticoid receptor signaling (AID 588532; active = well fitted curve in the direction sought with a large enough effect in the signal ratio, with a control signal flat; the % refers to the signal ratio;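 note: 100% = dexamethasone at 0.1 µM and 0% = DMSO only wells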); settings: HeLa MMTV-bla, beta-lactamase ratio, agonist, 18 h; stronger effect = higher value; percent of dexamethasone control, DMSO zero
Summary of the method: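 Quantitative HTS using CellSensor MMTV-bla HeLa cells in charcoal/dextran-treated serum; compounds tested up to 92 uM. After 18 h at 37 C, CCF4 dye reported reporter induction.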

[2] = qHTS assay for environmental chemicals that activate the Aryl hydrocarbon Receptor (AhR) signaling pathway (AID 651777); settings: 1A2-DRE human hepatoma cells, luciferase, 24 h; activation: stronger effect = higher value; note: % of control where 0% means no effect; nearly all actives have a fitted effect of over 15% in size
Summary of the method: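 Human hepatoma 1A2-DRE cells, stably carrying a dioxin response element and CYP1A2 promoter driving luciferase, were exposed to compounds for 24 hr at 37 C and 5% CO2. Luciferase signal was then read after 30 min One-Glo at room temperature.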

[3] = target: Peroxisome proliferator-activated receptor alpha (Homo sapiens) (UniProt Q07869); experiment: qHTS assay for small molecule agonists of the peroxisome proliferator-activated receptor alpha (PPARalpha) signaling pathway (AID 651778); settings: PathHunter PPARalpha complementation, chemiluminescence, 6 h; max response: stronger effect = higher value; note: % of control where 0% means no effect
Summary of the method: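 Chemiluminescence from complemented enzyme reported PPARalpha activation in cells after 6 hr of compound treatment at 37 C. The detection reagent was incubated for 60 min at room temperature, and compounds were scored as agonists.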

[4] = qHTS assay for small molecule agonists of the antioxidant response element (ARE) signaling pathway measured by Nrf2-dependant transcriptional activity (AID 720636; active = well fitted curve in the direction sought with a large enough effect in the repeat runs; an effect the other way counts as inactive or inconclusive; note: % of control where 0% means no effect); settings: ARE-luc HepG2, Nrf2 luciferase reporter, 16 h; series mostly up to 92.4 µM
Summary of the method: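 ARE-luc HepG2 cells carrying an Nrf2-responsive luciferase reporter were plated in medium with 1% dialyzed FBS, left 6 hr at 37 C to attach, then exposed to compound for 16 hr. Luciferase luminescence was read after ONE-Glo addition.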

[5] = qHTS assay for cell viability of HEK293 cells (AID 743288); settings: ATP luminescence (CellTiter-Glo), 18 h; max response: stronger effect = lower value; note: nearly all actives have a fitted effect of over 50% in size; note: potency is the fitted concentration of half-maximal effect
Summary of the method: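 Total intracellular ATP, measured with a luciferase-coupled reagent, indicates the number of viable HEK293 cells. Exposure to test chemicals lasts 18 h at 37 C in 1,536-well format at 2,000 cells/well.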

[6] = qHTS assay for cell viability of the p53RE-bla HCT-116 cell line (AID 743292); settings: p53RE-bla HCT-116 viability, ATP luminescence, 16 h; series mostly up to 95 µM; note: nearly all actives have a fitted effect of over 55% in size; note: potency is the fitted concentration of half-maximal effect
Summary of the method: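 CellSensor p53RE-bla HCT-116 cells, 4,000/well, preincubated 5 h at 37 C, then exposed to compounds in DMSO for 16 h at 37 C. Viability read as CellTiter-Glo luminescence (intracellular ATP) after 30 min at room temperature.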

[7] = qHTS assay for small molecule activators of the human pregnane X receptor (PXR) signaling pathway (AID 720659; call rule not given here; note: 0% is about no effect); settings: DPX-2 HepG2 CYP3A4-luciferase, 24 h; series mostly up to 92.3 µM
[8] = target: Peroxisome proliferator-activated receptor gamma (Homo sapiens) (UniProt P37231); experiment: qHTS assay for small molecule antagonists of peroxisome proliferator-activated receptor gamma signaling (AID 588537; active = well fitted inhibition curve with a large enough effect in the signal ratio, with a control signal flat, not every such curve was filed as active; the % refers to the signal ratio; note: potency is the fitted concentration of half-maximal effect); settings: HEK293 PPARg-UAS-bla, beta-lactamase ratio, antagonist mode; series mostly up to 76.8 µM
Summary of the method: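 Antagonist mode, beta-lactamase reporter in HEK293; charcoal/dextran FBS 1%; 3000 cells/well, 37 C 6-6.5 h; cpd titration + rosiglitazone 50 nM final, 16 h 37 C; CCF4, 2 h RT; 460/530 nm; Hill fit → IC50, efficacy.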

[9] = qHTS for Inhibitors of the vitamin D receptor (VDR): Hit Validation using a Texas Red Assay (AID 602201); settings: VDR coregulator binding, Texas Red fluorescence polarization, agonist-bound VDR ligand-binding domain; series mostly up to 57.1 µM; note: potency is the fitted concentration of half-maximal effect
Summary of the method: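 After a 2-hour room-temperature incubation, polarization of Texas-Red emission was read (Ex 595 nm/Em 615 nm). Final mix contained 7 nM Texas Red, 1.5 uM VDR-LBD and LG19078.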

[10] = qHTS assay for small molecule antagonists of peroxisome proliferator-activated receptor delta signaling (AID 588535; active = well fitted inhibition curve with a large enough effect in the signal ratio, with a control signal flat, not every such curve was filed as active; the % refers to the signal ratio;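 for max response: cells co-treated with a PPAR-delta agonist as stimulator during compound exposure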); settings: HEK293T PPARd-UAS-bla, beta-lactamase FRET ratio, 18 h; 460 nm channel
Summary of the method: (§1)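 HEK293T PPAR-delta-UAS-bla cells, 4000/well, 2% charcoal/dextran FBS; 5 h 37 C; cpd titration; 18 h 37 C; CCF4 2 h RT; FI 460/530 nm; Hill fit → IC50, efficacy.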

[11] = target: Peroxisome proliferator-activated receptor delta (Homo sapiens) (UniProt Q03181); experiment: as above; settings: HEK293T PPARd-UAS-bla, beta-lactamase FRET ratio, 18 h; series mostly up to 76.7 µM
Summary of the method: as §1

[12] = target: Thyroid hormone receptor beta (Homo sapiens) (UniProt P10828); experiment: qHTS assay for small molecule agonists of thyroid hormone receptor beta signaling (AID 588545; calls by dose curve;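 note: 0% = DMSO only and 100% = 10 nM T3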); settings: TR-UAS-bla GripTite HEK 293, beta-lactamase ratio, agonist mode, 18 h; series mostly up to 76.7 µM
Summary of the method: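 Compounds were tested as agonists in TR-UAS-bla-GripTite HEK 293 cells. After 18 hrs at 37 C, CCF4 substrate was added and fluorescence read after 2 hrs at room temperature.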

[13] = target: Thyroid hormone receptor beta (Homo sapiens) (UniProt P10828); experiment: qHTS assay for small molecule antagonists of thyroid hormone receptor beta signaling (AID 588547; active = well fitted inhibition curve with a large enough effect in the signal ratio, with a control signal flat, not every such curve was filed as active; the % refers to the signal ratio;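 note: cells stimulated with 0.4 nM T3 agonist during compound exposure; % is set by controls: 0 for no effect and ±100 for the full control effect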); settings: TR-UAS-bla HEK293, beta-lactamase ratio, antagonist mode, 18 h
Summary of the method: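 Inhibition of T3-driven (0.4nM final) beta-lactamase reporter activity was measured over 0.59 nM to 92 uM compound after 18 h at 37 C. The cells were GripTite HEK293 TR-UAS-bla in charcoal/dextran-stripped serum, with CCF4 ratio read-out and IC50 from Hill fits.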

[14] = qHTS assay for small molecule activators of the p53 signaling pathway (AID 651743; active = well fitted activation curve with a large enough effect in the signal ratio, not every such curve was filed as active; the % refers to the signal ratio; note: % of control where 0% means no effect); settings: HCT-116 p53RE-bla, beta-lactamase FRET ratio, 16 h; activation: stronger effect = higher value
Summary of the method: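 Read-out is fluorescence intensity from the LiveBLAzer B/G FRET substrate, added for 2 hours at room temperature after HCT-116 p53RE-bla cells had been incubated with compounds for 16 hours at 37 C.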

[15] = qHTS assay for small molecule activators of the nuclear factor-kappa B (NF-kB) signaling pathway (AID 651749; active = well fitted activation curve with a large enough effect in the signal ratio; the % refers to the signal ratio; note: % of control where 0% means no effect); settings: NF-kB-bla ME-180 cells, beta-lactamase FRET ratio, 16 h; activation: stronger effect = higher value
Summary of the method: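 Readout: beta-lactamase reporter driven by an NF-kB response element, detected fluorescently as loss of FRET. Cells were the ME-180 line, treated 16 hr at 37C with pin-transferred compound.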

[16] = qHTS assay for small molecule agonists of the antioxidant response element (ARE) signaling pathway measured by Nrf2-dependant transcriptional activity - cell viability counter screen (AID 720653; active = well fitted curve in the direction sought with a large enough effect in the repeat runs; an effect the other way counts as inactive or inconclusive; note: % is set by controls: 0 for no effect and ±100 for the full control effect); settings: ARE-bla HepG2 viability, CellTiter-Glo ATP luminescence, 16 h; max response: stronger effect = lower value
Summary of the method: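 Cytotoxicity counter screen: intracellular ATP quantified by CellTiter-Glo luminescence in the same ARE-bla HepG2 plates, after 16 h compound exposure and a 2 h beta-lactamase substrate step.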

[17] = target: Peroxisome proliferator-activated receptor gamma (Homo sapiens) (UniProt P37231); experiment: qHTS assay for small molecule agonists of peroxisome proliferator-activated receptor gamma signaling (AID 588536; active = well fitted curve in the direction sought with a large enough effect in the signal ratio, with a control signal flat, not every such curve was filed as active; the % refers to the signal ratio;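 note: 0% = DMSO basal wells and 100% = rosiglitazone at 2 µM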); settings: HEK293 PPARg-UAS-bla, beta-lactamase ratio, 16 h, percent of rosiglitazone response, DMSO as zero; series mostly up to 76.7 µM
Summary of the method: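 Ratiometric blue/green fluorescence (405 nm excitation; 460 and 530 nm emission) from CCF4-loaded HEK293 reporter cells serves as signal. Exposure to test compounds lasts 16 h at 37 C in medium containing 1% charcoal/dextran-treated serum.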

[18] = target: Vitamin D3 receptor (Homo sapiens) (UniProt P11473); experiment: qHTS assay for small molecule antagonists of vitamin D receptor signaling (AID 588541; calls by dose curve;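 note: receptor activated by calcitriol during compound treatment; % is set by controls: 0 for no effect and ±100 for the full control effect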); settings: HEK293T VDR-UAS-bla, beta-lactamase ratio, antagonist mode; series mostly up to 76.7 µM
Summary of the method: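 Antagonist-mode beta-lactamase reporter assay: HEK293T VDR-UAS-bla cells were exposed to titrated compound alongside 1-alpha,25-dihydroxyvitamin D3 at 3 nM final for 16 h. Values were normalized to the 50 nM agonist control and DMSO basal, with IC50 and efficacy from Hill equation fits.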

[19] = target: Vitamin D3 receptor (Homo sapiens) (UniProt P11473); experiment: qHTS assay for small molecule agonists of vitamin D receptor signaling (AID 588543; calls by dose curve;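 note: 0% = DMSO basal and 100% = reference agonist control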); settings: HEK293T VDR-UAS-bla, beta-lactamase ratio, 16 h; series mostly up to 76.8 µM
Summary of the method: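 Agonist-mode beta-lactamase reporter: HEK293T VDR-UAS-bla cells in charcoal-stripped 2% FBS, compound series 16 h 37 C, CCF4 2 h RT. EC50 from Hill fit, scaled against DMSO and 50 nM calcitriol control.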

[20] = qHTS assay for small molecule agonists of retinoid X receptor alpha signaling (AID 588544; calls by dose curve;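 for activation: 0% = DMSO basal wells and 100% = reference agonist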); settings: HEK293T RXRa-UAS-bla, beta-lactamase reporter, 18 h; 530 nm emission
[21] = target: Retinoic acid receptor RXR-alpha (Homo sapiens) (UniProt P19793); experiment: as above; settings: HEK293T RXRa-UAS-bla, beta-lactamase reporter, 18 h; series mostly up to 76.7 µM
[22] = qHTS assay for small molecule antagonists of retinoid X receptor alpha signaling (AID 588546; active = well fitted inhibition curve with a large enough effect in the signal ratio, with a control signal flat, not every such curve was filed as active; the % refers to the signal ratio;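 note: cells stimulated with 9-cis-retinoic acid as agonist; % is set by controls: 0 for no effect and ±100 for the full control effect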); settings: HEK293T RXRa-UAS-bla, beta-lactamase ratio, antagonist mode; measured here: W530 green channel, cytotoxicity proxy
Summary of the method: (§2)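 Beta-lactamase reporter inhibition, read as CCF4 fluorescence ratio (ex 405, em 460/530 nm) after 2 h at RT. HEK293T UAS-bla cells, 2500/well, were stimulated with 9-cis-RA at 500 or 100 nM final alongside test compound for 18 h at 37 C.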

[23] = target: Retinoic acid receptor RXR-alpha (Homo sapiens) (UniProt P19793); experiment: as above; settings: HEK293T RXRa-UAS-bla, beta-lactamase ratio, antagonist mode
Summary of the method: as §2

[24] = qHTS assay for small molecule agonists of the antioxidant response element (ARE) signaling pathway (AID 651741; active = well fitted activation curve with a large enough effect in the signal ratio; the % refers to the signal ratio; note: % of control where 0% means no effect); settings: HepG2 ARE-bla reporter, beta-lactamase FRET ratio, 16 h; series mostly up to 96 µM
Summary of the method: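 Quantitative HTS in HepG2 cells stably expressing an ARE-beta-lactamase reporter; 16 h compound exposure at 37 C, followed by 2 h room-temperature incubation with LiveBLAzer B/G FRET substrate and fluorescence measurement.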

[25] = target: Nuclear receptor subfamily 1 group I member 2 (Rattus norvegicus) (UniProt Q9R1A7); experiment: qHTS assay for small molecule activators of the rat pregnane X receptor (rPXR) signaling pathway (AID 651751; call rule not given here; note: 0% is about no effect); settings: rPXR reporter cells, luciferase (One-Glo), 24 h
Nuclear receptor subfamily 1 group I member 2 (Rattus norvegicus), sequence (Q9R1A7 whole entry, looked up): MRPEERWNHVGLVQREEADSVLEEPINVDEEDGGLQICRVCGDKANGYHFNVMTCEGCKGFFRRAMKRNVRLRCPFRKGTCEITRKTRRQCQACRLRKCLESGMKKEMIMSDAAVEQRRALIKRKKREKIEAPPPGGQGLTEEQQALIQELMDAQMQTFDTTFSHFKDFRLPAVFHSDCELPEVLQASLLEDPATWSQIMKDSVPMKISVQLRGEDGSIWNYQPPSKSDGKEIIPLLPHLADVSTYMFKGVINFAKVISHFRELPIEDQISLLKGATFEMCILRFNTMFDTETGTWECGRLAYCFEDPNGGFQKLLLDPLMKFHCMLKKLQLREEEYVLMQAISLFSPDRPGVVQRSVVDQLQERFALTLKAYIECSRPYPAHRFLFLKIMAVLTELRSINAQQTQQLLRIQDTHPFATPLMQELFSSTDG

Thyroid hormone receptor beta (Homo sapiens), sequence (P10828 whole entry, looked up): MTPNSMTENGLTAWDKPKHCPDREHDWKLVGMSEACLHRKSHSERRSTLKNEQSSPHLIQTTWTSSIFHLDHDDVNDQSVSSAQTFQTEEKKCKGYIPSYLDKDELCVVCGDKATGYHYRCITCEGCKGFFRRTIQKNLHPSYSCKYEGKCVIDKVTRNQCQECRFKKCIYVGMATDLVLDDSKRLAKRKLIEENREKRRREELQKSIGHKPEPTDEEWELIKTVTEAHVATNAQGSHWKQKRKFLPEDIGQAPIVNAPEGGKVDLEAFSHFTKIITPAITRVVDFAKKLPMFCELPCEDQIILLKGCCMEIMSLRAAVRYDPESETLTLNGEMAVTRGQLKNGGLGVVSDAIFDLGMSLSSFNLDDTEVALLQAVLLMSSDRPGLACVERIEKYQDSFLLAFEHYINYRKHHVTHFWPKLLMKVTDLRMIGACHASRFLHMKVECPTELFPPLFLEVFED
Peroxisome proliferator-activated receptor alpha (Homo sapiens), sequence (Q07869 whole entry, looked up): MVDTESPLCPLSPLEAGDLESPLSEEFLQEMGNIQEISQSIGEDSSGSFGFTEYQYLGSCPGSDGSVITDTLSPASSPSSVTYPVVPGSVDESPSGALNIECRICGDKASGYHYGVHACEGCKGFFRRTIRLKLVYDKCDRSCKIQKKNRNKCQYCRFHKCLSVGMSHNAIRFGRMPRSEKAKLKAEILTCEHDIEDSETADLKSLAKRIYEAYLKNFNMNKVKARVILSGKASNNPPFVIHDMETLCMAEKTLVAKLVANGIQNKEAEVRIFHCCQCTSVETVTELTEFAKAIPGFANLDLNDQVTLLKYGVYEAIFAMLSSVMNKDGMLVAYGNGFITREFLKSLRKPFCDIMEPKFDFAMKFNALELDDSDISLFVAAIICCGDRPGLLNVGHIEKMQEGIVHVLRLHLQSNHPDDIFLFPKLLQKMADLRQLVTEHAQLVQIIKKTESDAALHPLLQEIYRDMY
Peroxisome proliferator-activated receptor gamma (Homo sapiens), sequence (P37231 whole entry, looked up): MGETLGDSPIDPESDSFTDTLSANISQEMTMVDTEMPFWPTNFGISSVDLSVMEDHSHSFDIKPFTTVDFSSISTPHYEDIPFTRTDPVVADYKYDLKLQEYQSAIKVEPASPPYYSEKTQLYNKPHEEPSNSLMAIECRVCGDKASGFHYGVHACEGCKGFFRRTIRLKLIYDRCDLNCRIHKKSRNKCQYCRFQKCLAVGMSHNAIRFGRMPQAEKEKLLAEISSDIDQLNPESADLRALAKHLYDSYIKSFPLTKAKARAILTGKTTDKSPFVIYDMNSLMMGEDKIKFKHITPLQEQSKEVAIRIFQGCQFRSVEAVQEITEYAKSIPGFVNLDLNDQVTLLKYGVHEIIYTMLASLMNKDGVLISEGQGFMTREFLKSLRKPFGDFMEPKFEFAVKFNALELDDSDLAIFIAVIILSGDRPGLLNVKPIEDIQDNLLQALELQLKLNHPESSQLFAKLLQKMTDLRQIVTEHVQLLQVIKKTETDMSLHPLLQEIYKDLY
Vitamin D3 receptor (Homo sapiens), sequence (P11473 whole entry, looked up): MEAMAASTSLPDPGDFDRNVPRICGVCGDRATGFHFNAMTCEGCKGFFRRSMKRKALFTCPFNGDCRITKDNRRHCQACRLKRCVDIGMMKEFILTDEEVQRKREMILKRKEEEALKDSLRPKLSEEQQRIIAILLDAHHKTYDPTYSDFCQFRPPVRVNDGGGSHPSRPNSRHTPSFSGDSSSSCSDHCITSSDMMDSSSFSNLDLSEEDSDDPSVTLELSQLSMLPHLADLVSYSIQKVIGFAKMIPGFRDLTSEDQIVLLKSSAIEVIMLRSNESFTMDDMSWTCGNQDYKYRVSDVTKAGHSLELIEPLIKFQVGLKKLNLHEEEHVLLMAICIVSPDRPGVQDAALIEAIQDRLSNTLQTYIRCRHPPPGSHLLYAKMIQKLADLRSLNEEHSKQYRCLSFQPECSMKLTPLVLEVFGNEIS
Peroxisome proliferator-activated receptor delta (Homo sapiens), sequence (Q03181 whole entry, looked up): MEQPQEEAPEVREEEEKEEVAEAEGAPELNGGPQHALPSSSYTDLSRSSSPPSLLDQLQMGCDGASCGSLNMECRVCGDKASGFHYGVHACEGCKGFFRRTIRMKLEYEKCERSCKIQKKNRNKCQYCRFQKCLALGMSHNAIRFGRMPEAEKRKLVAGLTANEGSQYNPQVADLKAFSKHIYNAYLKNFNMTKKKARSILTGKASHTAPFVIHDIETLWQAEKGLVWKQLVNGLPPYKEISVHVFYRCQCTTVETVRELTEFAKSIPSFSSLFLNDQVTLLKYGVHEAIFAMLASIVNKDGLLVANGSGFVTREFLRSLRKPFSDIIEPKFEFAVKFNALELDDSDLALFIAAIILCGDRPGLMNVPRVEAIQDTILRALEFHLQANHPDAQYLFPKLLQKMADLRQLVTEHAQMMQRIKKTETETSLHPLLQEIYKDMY
Glucocorticoid receptor (Homo sapiens), sequence (P04150 whole entry, looked up): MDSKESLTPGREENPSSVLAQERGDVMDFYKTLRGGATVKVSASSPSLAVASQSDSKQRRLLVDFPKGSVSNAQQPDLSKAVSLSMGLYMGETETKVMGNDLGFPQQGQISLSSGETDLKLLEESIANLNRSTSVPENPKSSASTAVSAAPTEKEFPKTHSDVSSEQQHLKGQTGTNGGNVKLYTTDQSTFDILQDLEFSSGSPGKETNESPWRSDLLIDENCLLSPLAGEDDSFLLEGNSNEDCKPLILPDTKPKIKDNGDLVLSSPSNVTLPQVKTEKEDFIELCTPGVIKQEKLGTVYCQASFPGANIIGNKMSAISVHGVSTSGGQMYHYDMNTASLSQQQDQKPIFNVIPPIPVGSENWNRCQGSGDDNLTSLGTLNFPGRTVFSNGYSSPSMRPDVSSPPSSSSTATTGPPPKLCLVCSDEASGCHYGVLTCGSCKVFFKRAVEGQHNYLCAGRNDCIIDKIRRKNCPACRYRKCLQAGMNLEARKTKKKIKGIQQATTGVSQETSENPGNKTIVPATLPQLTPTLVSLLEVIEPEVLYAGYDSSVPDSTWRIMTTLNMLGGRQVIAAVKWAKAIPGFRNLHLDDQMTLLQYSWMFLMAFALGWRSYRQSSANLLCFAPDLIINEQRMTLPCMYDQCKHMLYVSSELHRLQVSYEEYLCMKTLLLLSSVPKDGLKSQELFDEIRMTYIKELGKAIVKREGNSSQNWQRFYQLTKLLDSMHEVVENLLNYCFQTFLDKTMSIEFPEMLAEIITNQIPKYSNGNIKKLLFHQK
Retinoic acid receptor RXR-alpha (Homo sapiens), sequence (P19793 whole entry, looked up): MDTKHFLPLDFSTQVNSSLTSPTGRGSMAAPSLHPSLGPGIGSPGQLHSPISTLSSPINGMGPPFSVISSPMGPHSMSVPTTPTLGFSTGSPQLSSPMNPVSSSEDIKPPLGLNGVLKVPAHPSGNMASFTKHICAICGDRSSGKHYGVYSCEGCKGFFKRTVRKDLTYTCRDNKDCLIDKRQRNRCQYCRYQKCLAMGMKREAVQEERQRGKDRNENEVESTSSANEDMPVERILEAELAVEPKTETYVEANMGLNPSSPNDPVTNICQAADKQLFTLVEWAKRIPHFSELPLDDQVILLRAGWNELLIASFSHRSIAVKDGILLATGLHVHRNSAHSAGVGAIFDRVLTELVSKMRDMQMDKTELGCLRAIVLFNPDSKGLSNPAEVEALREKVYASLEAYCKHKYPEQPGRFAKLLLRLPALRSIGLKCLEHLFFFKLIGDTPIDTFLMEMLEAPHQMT

CC[C@H](C)C1O[C@]2(C=C[C@@H]1C)C[C@@H]1C[C@@H](C/C=C(\C)[C@@H](O[C@H]3C[C@H](OC)[C@@H](O[C@H]4C[C@H](OC)[C@H](NC(C)=O)[C@H](C)O4)[C@H](C)O3)[C@@H](C)/C=C/C=C3\CO[C@@H]4[C@H](O)C(C)=C[C@@H](C(=O)O1)[C@]34O)O2 (some centres not stated)
active: Potency [5] 44.7 µM | Potency [6] 14.1 µM
inactive: activation [1] -14.6% | activation [2] -11.2% | max response [3] 6.61% | Potency [4] | outcome [7]

CC[C@H]1O[C@]2(CC[C@@H]1C)C[C@@H]1C[C@@H](C/C=C(\C)C[C@@H](C)/C=C/C=C3CO[C@@H]4[C@H](O)C(C)=C[C@@H](C(=O)O1)[C@]34O)O2
active: Potency [8] 22.4 µM | Potency [6] 31.6 µM
inactive: activation [2] -11.9% | Potency [4]

CCCNC(=O)c1nnsc1S(=O)c1ccc(Cl)cc1 (configuration not stated)
active: Potency [9] 3.16 µM

CC(C)(C)C(=O)Nc1ccc2c(c1)C(=O)C(=O)c1ccccc1-2
active: Potency [9] 3.16 µM

CC(C)C[C@H](NC(=O)OCC1c2ccccc2-c2ccccc21)C(=O)O
inactive: activation [1] -5.5% | Potency [11] | Potency [8] | Potency [12] | activity change % (negative = inhibition) [13] -4.45% | activation [14] -3.17% | activation [15] 1.69% | max response [3] 11.8% | max response [16] -7.25% | max response [5] -22.2% | Potency [6]
59%: max response [10]

O=C=NCCCCCCN=C=O
15.2%: max response [10]
-10.7%: max response [20]
inactive: Potency [11] | outcome [17] | Potency [8] | Potency [18] | outcome [19] | Potency [21] | Potency [12] | max response [23] -6.2% | Potency [24] | activation [14] 1.63% | activation [15] 0.731% | activation [2] -0.825% | max response [3] -1.66% | Potency [4] | max response [16] -0.323% | max response [5] -9.94% | Potency [6] | max response [25] -0.542% | outcome [7]
-6.96%: max response [22]
